Measured values reported in PubChem BioAssay (NCATS).
Records with an inconclusive call do not appear. A call without a number means that no potency is given here. Values without a mark were called inactive. The source made the active and inactive calls. Calls come from the whole dose curve; as a rule, active = well fitted inhibition curve with a large enough effect; inconclusive = small, poorly fitted or top-dose-only effect; inactive = flat fitted curve, though single readings scatter.

Each molecule was assayed against Calcium and integrin-binding protein 1 (Homo sapiens) (UniProt Q99828) (assay: Primary qHTS for Identification of Calcium Integrin Binding Protein 1 (CIB1) Competitor (AID 1508620;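 note: GST tagged CIB1 binding a fluorescein labelled alphaIIb integrin peptide tracer; top concentration of the series differs between compounds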)). Conditions: CIB1-GST / FITC-alphaIIb peptide fluorescence polarization; series mostly up to 114 µM.
Chain of Calcium and integrin-binding protein 1 (Homo sapiens) (Q99828 whole entry, looked up): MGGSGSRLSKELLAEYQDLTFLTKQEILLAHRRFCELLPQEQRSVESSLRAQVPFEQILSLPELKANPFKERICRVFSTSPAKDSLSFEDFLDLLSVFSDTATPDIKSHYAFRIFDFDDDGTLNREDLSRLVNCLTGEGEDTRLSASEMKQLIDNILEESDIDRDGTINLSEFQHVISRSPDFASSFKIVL
Summary of the method: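 CIB1-GST (1 uM final) and compound incubated 15 min at room temperature before adding FITC-alphaIIb peptide tracer (100 nM final). Competition for binding read by fluorescence polarization (ex 480, em 540) after another 15 min at room temperature.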

SMILES | Potency | activity change, negative = inhibition
Cc1c[nH]c2ncnc(N3CCC(CN)(C(=O)Nc4cccc(OC(=O)N(C)C)c4)CC3)c12 | inactive | 
Cc1cn(CCN2CCN(c3ccccc3-c3cc(C#N)cc(C(=O)NCCCN4CCCC4)c3)CC2)c2ccccc12 | inactive | 
CCC(C)C(=O)O[C@H]1[C@H](O)[C@@]2(COC(C)=O)C(CC1(C)C)C1=CCC3[C@@]4(C)CC[C@H](O[C@@H]5O[C@H](C(=O)O)[C@@H](O)[C@H](O)[C@H]5O)[C@@](C)(CO)C4CC[C@@]3(C)[C@]1(C)C[C@@H]2O (some centres undefined) | inactive | 
CC[C@H]1CN(c2nc(N)c(C(N)=O)nc2Cl)CCN1C1CCN(Cc2ccc(Cl)cc2)CC1 | inactive | 
O[C@@](Cc1ncc(CC2(C(F)(F)F)CC2)[nH]1)(c1ccc(-n2cccn2)cc1)C(F)(F)F | inactive | 
COc1ccc([C@H]2Cc3cccc(O)c3C(=O)O2)cc1OC | inactive | 
C=C1C(=O)O[C@@H]2[C@H]1CC(=O)[C@H](C)[C@@](O)(C(=O)/C=C/C)[C@H]2OC(=O)C(C)CC (some centres undefined) | inactive | 
CC(C)(C[C@@](O)(Cc1cc2ccncc2[nH]1)C(F)(F)F)c1cc(F)ccc1O | inactive | 
CCCn1ncc(CN2CCCC(C(=O)c3cccc(OC(C)C)c3)C2)c1C (centres undefined) | inactive | 
C=C1C(=O)O[C@@H]2C=C(COC(C)=O)CC/C=C(\CO)CC[C@@H]12 | inactive | 
COC1=CC(=O)C=C(C)C12Oc1c(Cl)c(OC)cc(OC)c1C2=O (centres undefined) | inactive | 
CCC(C)/C=C(C)/C=C/C1=CC2=C(Cl)C(=O)C(C)(OC(C)=O)C(=O)C2(O)C(OC)O1 (centres undefined) | inactive | 
O=C(NO)c1ccc(CC(=O)N(CCO)c2ccccc2)cc1 | inactive | 
CN1CCc2cc3c(cc2C(=O)Cc2cc4c(cc2C1)OCO4)OCO3 | inactive | 
Cc1ccc(S(=O)(=O)NCc2ccc(C(=O)NCCN(Cc3ccccc3)C(C)C)cc2)cc1 | inactive | 
CC(=O)O[C@]1(C(C)=O)CC[C@H]2[C@@H]3CCC4=CC(=O)CCC4=C3[C@@H](c3ccc(N(C)C)cc3)C[C@@]21C | inactive | 
CC(C)(C)c1ccc(C(=O)Nc2cn3cc(-n4ccnc4)ccc3n2)cc1 | inactive | 
CC(F)(F)CN1CCOc2c(nn(-c3ccccc3Cl)c2-c2ccc(Cl)cc2)C1=O | inactive | 
C=CC(=O)N1CCC(Oc2cc3c(Nc4ccc(Cl)c(Cl)c4F)ncnc3cc2OC)CC1 | inactive | 
CCCCOC(=O)NS(=O)(=O)c1sc(CC(C)C)cc1-c1ccc(Cn2ccnc2)cc1 | inactive | 

SMILES | Potency | activity change, negative = inhibition
Cc1cn2cc(C(=O)N(C)CCO)cc(NC3CCOc4cccc(C)c43)c2n1 (centres undefined) | inactive | 
CC(C)CCNC(=O)c1ccc2c(c1)nc(Nc1n[nH]c3ccc(-c4ccccc4OC(F)(F)F)cc13)n2C1CCC(O)CC1 (centres undefined) | inactive | 
CC(C)C[C@@H](C(=O)N[C@@H](Cc1ccc(OCc2ccccc2)cc1)C(=O)NC(C)(C)C)N(C)Cc1ccc(C(C)(C)C)cc1 | inactive | 
O=[N+]([O-])c1cn2c(n1)OC[C@@H](OCc1ccc(-c3ccc(OC(F)(F)F)cc3)nc1)C2 | inactive | 
O=C(C(Cc1cccc(C(F)(F)F)c1)NS(=O)(=O)c1cc(F)c2c(c1)CCNC2)N1CCCC1 (centres undefined) | inactive | 
CC(=O)O[C@@H]1[C@H](O[C@@H]2O[C@@H](CO)[C@H](O)[C@H]2O)[C@@H](O[C@@H]2O[C@@H](C)[C@H](O[C@@H]3OC[C@@H](O)[C@H](O)[C@H]3O)[C@@H](O)[C@H]2O)[C@H](OC(=O)[C@]23CCC(C)(C)C[C@H]2C2=CCC4[C@@]5(C)CC[C@H](O[C@@H]6O[C@H](C(=O)O)[C@@H](O)[C@H](O)[C@H]6O[C@@H]6O[C@H](CO)[C@H](O)[C@H](O)[C@H]6O)[C@@](C)(C=O)C5CC[C@@]4(C)[C@]2(C)C[C@H]3O)O[C@@H]1C (some centres undefined) |  | 1.08% [at 12.4 µM]
O=C(Nc1cccc2cccnc12)c1ccc(N2C(=O)[C@@H]3C4C=CC(C4)[C@@H]3C2=O)cc1 | inactive | 
COc1cc2ncnc(Nc3ccc(F)c(Cl)c3)c2cc1O | inactive | 
CCCCc1c(-c2ccc(OC)cc2)[nH]c2nccnc12 | inactive | 
CCC(C)/C=C(C)/C=C/C1=CC2=CC(=O)C3(C)OC(C)(O)C(C(=O)OC)C3C2=CO1 (centres undefined) | inactive | 
C#CCNCc1cc2cc(OCc3ccccc3)ccc2[nH]1 | inactive | 
C[C@@H]1CC[C@@]23CC[C@]4(C)[C@@](C=CC5[C@@]6(C)CC[C@H](O)C(C)(C)C6CC[C@]54C)(OC2=O)C3[C@H]1C (some centres undefined) | inactive | 
O=C(CCl)Nc1cccc(NC2=NS(=O)(=O)c3ccccc32)c1 | inactive | 
CC(=O)OC(C)(C)/C=C/C(=O)[C@](C)(O)[C@H]1C(O)C[C@@]2(C)[C@@H]3CC=C4[C@@H](C=C(O[C@@H]5O[C@H](CO)[C@@H](O)[C@H](O)[C@H]5O)C(=O)C4(C)C)[C@]3(C)C(=O)C[C@]12C (some centres undefined) | inactive | 
O=C(c1ccc(F)cc1)N1CCCC(c2nc(-c3ccc(F)cc3)no2)C1 (centres undefined) | inactive | 
O=C(NC1CCC1)c1ccc(C#Cc2cccc(F)c2)nc1 | inactive | 
Cc1cnn(-c2ccccc2)c1NC(=O)COCc1ccccc1 | inactive | 
C=C1C(=O)O[C@H]2CC(=C)[C@H]3CC[C@@](C)(O)[C@@H]3CC12 (some centres undefined) | inactive | 
O=C(NCCCCN1CCN(c2cccc(Cl)c2Cl)CC1)c1cc2ccccc2s1 | inactive | 
